About 25,000 (6.9%) of roughly 360,000 compounds were called active. Inconclusive results (about 9%) are left out. This is one part of a sample in which actives are shown more often than they occur. A number with no mark means an inactive call. The call rests on the fitted dose curve; in most records, active means well fitted inhibition curve with a large enough effect; inconclusive means small, poorly fitted or top-dose-only effect; inactive means flat fitted curve, though single readings scatter.
molecular target: Luciferin 4-monooxygenase (Photinus pyralis) (UniProt P08659); test: qHTS profiling assay for firefly luciferase inhibitor/activator using purifed enzyme and Km concentrations of substrates (counterscreen for miR-21 project); conditions: purified FLuc, luminescence inhibition; series mostly up to 57.5 µM; activity change, negative = inhibition: at the top concentration; further: nearly all actives have a fitted effect of over 55% in size;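 on activity change, negative = inhibition: plate controls were vehicle for no effect and reference inhibitor for full effect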
Sequence (P08659 whole entry, looked up): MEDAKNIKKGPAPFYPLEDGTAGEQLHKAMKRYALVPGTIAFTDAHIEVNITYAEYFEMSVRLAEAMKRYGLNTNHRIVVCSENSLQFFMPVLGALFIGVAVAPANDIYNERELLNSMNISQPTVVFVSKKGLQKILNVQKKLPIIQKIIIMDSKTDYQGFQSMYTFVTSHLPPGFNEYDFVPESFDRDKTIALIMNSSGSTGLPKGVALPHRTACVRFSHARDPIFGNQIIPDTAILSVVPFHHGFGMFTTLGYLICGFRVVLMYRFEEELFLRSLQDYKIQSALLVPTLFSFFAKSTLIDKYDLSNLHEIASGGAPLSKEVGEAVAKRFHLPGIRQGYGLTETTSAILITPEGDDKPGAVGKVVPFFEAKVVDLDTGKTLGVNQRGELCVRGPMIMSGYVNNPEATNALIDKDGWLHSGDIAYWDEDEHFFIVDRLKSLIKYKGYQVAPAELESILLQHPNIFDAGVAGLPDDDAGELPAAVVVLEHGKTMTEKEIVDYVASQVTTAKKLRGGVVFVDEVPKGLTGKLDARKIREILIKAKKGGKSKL
Method in brief: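 Purified P. pyralis luciferase (10nM final) with 10uM D-luciferin and 10uM ATP (Km levels) in 50mM Tris acetate pH 7.5, 10mM Mg acetate, 0.01% Tween-20, 0.05% BSA; qHTS 6-point titration, ~60 µM downward; luminescence read.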
Potency means the concentration at half of the fitted maximal effect.

Compound	activity change, negative = inhibition [%]	Potency
O=C1/C(=C/c2cccs2)CCC1C1CCCC1 (stereo not drawn)	–	3.38 µM (active)
COc1ccc(Cn2c(=S)[nH]c3cc(C(=O)N4CCCCC4)ccc3c2=O)cc1	4.8	–
COc1ccc(CCNC(=O)c2cn(C)c3ccc(S(=O)(=O)N(C)C4CCCCC4)cc3c2=O)cc1OC	-1.48	–
COC(=O)c1cccc(Cn2nnc3sc4c(c3c2=O)CCC(C(C)(C)C)C4)c1 (stereo not drawn)	6.43	–
COc1ccccc1/C=N/N1CCN(Cc2ccccc2Cl)CC1	-1.85	–
Cc1ccc2nc(SCC(=O)NC3CCCC3)[nH]c2c1	5.01	–
Cc1ccc(C(=O)Cc2nnc(C)s2)cc1	–	9.53 µM (active)
CCc1ccccc1NC(=O)N1CCN(C(=O)c2nsc3ccccc23)CC1	-4.65	–
C/C(=N\OCC(=O)O)c1ccc(Cl)cc1	-4	–
CCCNC(=O)C(CC)n1nc(CC)n2c(cc3oc(C)cc32)c1=O (stereo not drawn)	-5.44	–
CCOc1ccc(NC(=O)Cn2c(=O)n(CCCC(=O)NCc3ccc4c(c3)OCO4)c(=O)c3ccccc32)cc1	-4.81	–
Clc1ccc(-c2cc(-c3ccccn3)on2)c(Cl)c1	–	0.0757 µM (active)
COc1ccc(C2=CC(c3cccc(OC)c3)n3nnnc3N2)cc1 (stereo not drawn)	-2.1	–
O=C(NCc1ccc2c(c1)OCO2)c1ccc(Cl)s1	-19.5	–
CCOc1ccc(NC(=O)c2cc3c(=O)n(Cc4cccs4)ccc3nc2C)cc1	-9.25	–
CCOc1ccc(/C=C(\C#N)c2nc3ccccc3c(=O)[nH]2)cc1OC	-4.72	–
COc1ccc(N(CC(=O)NC(C)(C)C)C(=O)c2ccco2)cc1	1.44	–
NC(=O)C1CCN(C(=O)c2cccc(NC(=O)c3nsc4ccccc34)c2)CC1	–	12 µM (active)
O=C(CC1N=C2c3ccccc3N=C(SCc3cccc(Cl)c3)N2C1=O)NCc1ccc2c(c1)OCO2 (stereo not drawn)	-9.72	–
COc1cccc(C(=O)N/N=C(\C)c2cccc(NC(=O)c3ccc(F)cc3)c2)c1OC	–	13.5 µM (active)
COc1ccc(CN2C(=O)C(NC(=O)c3cccc(C)c3)(C(F)(F)F)N=C2c2ccccc2)cc1 (stereo not drawn)	-14	–
C/C(=C\c1ccccc1)C1NC(=O)c2c(sc3c2CCCC3)N1 (stereo not drawn)	2.44	–

Compound	activity change, negative = inhibition [%]	Potency
CCCCC(CC)CNC(=O)C1CCN(S(=O)(=O)c2cccc3nsnc23)CC1 (stereo not drawn)	-6.3	–
O=C1c2ccccc2NC(c2ccc(-c3cccc(Cl)c3)o2)N1O (stereo not drawn)	–	10.7 µM (active)
FC(F)(F)C1CCCN(c2nsc3ccccc23)C1 (stereo not drawn)	–	9.53 µM (active)
COC(=O)Cc1cc(=O)oc2c(C)c(O)ccc12	0.0059	–
CCn1c(NC(=O)c2nn(C)cc2Br)nc2ccccc21	-17.5	–
CCC(C)Cn1c(O)cc2nn(-c3nc4ccccc4s3)c(=O)c-2c1C (stereo not drawn)	–	0.301 µM (active)
O=S(=O)(NC1CC1)c1ccc(Cl)cc1	-1.93	–
COc1ccc(C2(C)ON(c3ccccc3C(F)(F)F)C2=O)cc1 (stereo not drawn)	0.0812	–
CCOC(=O)/C(=N\Nc1cc(Cl)ccc1Cl)N1CCN(C)CC1	-1.6	–
COc1ccc(NC(=O)CSc2nc3ccccc3c(=O)n2C)cc1	-0.538	–
CCOC(=O)N1CCN(S(=O)(=O)c2ccc3c(c2)C(C)C(=O)N3)CC1 (stereo not drawn)	2.28	–
Cn1nccc1NC(=O)CC(CC(=O)O)c1ccccc1 (stereo not drawn)	-0.627	–
COc1ccc(-n2ncc3c(N4CCCc5ccccc54)ncnc32)cc1	–	1.35 µM (active)
COc1ccc(NC(=O)CCC(=O)Nc2nnc(C3CCCCC3)s2)cc1	-0.454	–
O=C(CSC(=S)N1CCCCC1)c1c(F)cccc1F	–	2.13 µM (active)
COC(=O)c1ccccc1NC(=O)c1cnn(-c2ccc(F)cc2)c1-n1cccc1	-3.25	–
Cc1nn(-c2ccccc2)c(C)c1/C=C/C(=O)OC(C)C(N)=O (stereo not drawn)	0.623	–
CCN(c1ccccc1)S(=O)(=O)c1cc(C(=O)NCc2ccccn2)ccc1C	-1.73	–
C[C@@H]1C[C@@H]2O[C@H]2/C=C\C=C\C(=O)Cc2c(Cl)c(O)cc(O)c2C(=O)O1	-3.44	–
CC(C#N)(NC(=O)CN1CCN(S(=O)(=O)c2cc(C(F)(F)F)ccc2Cl)CC1)C1CC1 (stereo not drawn)	0.354	–
O=c1ccc2c(-c3ccccc3S(=O)(=O)O)c3ccc(O)c(O)c3oc-2c1O	–	13.5 µM (active)
Cc1cccc(NC(=O)COc2ccc(Br)cc2C)n1	–	3.38 µM (active)

Compound	activity change, negative = inhibition [%]	Potency
O=C(CN1CCc2cc3c(cc2C1)OCCCO3)Nc1ccccc1	-8.71	–
Cc1cc(C(=O)COC(=O)CNC(=O)c2ccc(F)cc2)c(C)n1Cc1ccco1	–	6.75 µM (active)
COCCn1c(C)cc(C(=O)COC(=O)CNC(=O)c2ccco2)c1C	-9.9	–
O=C(COc1ccccc1)Nc1ccc(C(=O)N2CCCC2)cc1	-0.942	–
O=C(CN1CCCSc2ccccc21)N1CCN(S(=O)(=O)c2ccccc2)CC1	1.35	–
O=C(Nc1ccc(NC(=O)c2ccco2)c(Cl)c1)c1cccc([N+](=O)[O-])c1	1.09	–
COc1cc(OC)c(NC(=O)c2nc(-c3ccncc3)no2)cc1Cl	-1.54	–
CCN(CC)c1ccc(NC(=O)Cn2nc3c(cc2=O)CCCC3)c(C)c1	-0.779	–
O=C(c1cc(COc2cccc(C(F)(F)F)c2)on1)N1CCSCC1	-0.261	–
O=C(Cc1cccs1)N/N=C/c1ccc(OCc2ccccc2)cc1	2.08	–
COc1cccc(CNC(=O)Cn2c(=O)c3cccn3c3ccc(F)cc32)c1OC	1.88	–
COc1ccc(OC)c(/C=C/C(=O)OCC(=O)Nc2ccc3c(c2)OCCO3)c1	0.779	–
CCn1c(C(=O)Nc2cc(Cl)ccc2C)cc2sc(Cl)cc21	14.4	–
COc1ccc(CCNc2nc(-c3ccc(F)cc3)cc(C(F)(F)F)n2)cc1OC	2.3	–
CC(=O)NC(Cc1c[nH]c2ccccc12)C(=O)O (stereo not drawn)	5.21	–
CCOc1ccc(C(CCc2ccccc2)NC(=O)c2ccc(OC)c(OC)c2)cc1OCC (stereo not drawn)	-1.05	–
CCc1ccc(CN(C)C(C)C(=O)Nc2ccc(S(=O)(=O)N3CCCC3)cc2)cc1 (stereo not drawn)	2.76	–
O=c1c2c(nc3n1CCCCC3)sc1c(O)cccc12	–	4.26 µM (active)
CCOC(=O)c1ccc(NC(=O)Cn2c(=O)n(-c3ccc(C)cc3)c(=O)c3c2cnn3C)cc1	3.7	–
Cc1[nH]c(=O)c(C(=O)/C=C/c2ccccc2)c2c1CCCC2	1.36	–
CC(=O)NCc1ccc(-c2csc(NC(=O)CCCc3nc4ccccc4c(=O)[nH]3)n2)cc1	-4.62	–
O=C(Nc1ccccc1F)c1ccc2c(c1)OCO2	–	19 µM (active)

Compound	activity change, negative = inhibition [%]	Potency
CCOc1ccc(OCC)c(NS(=O)(=O)c2ccc3[nH]c(=O)ccc3c2)c1	-2.85	–
Cc1cc(C)cc(NS(=O)(=O)c2cc3c(cc2C)NC(=O)CO3)c1	-0.815	–
Cc1ccc(NC(=S)NCCc2ccc(Cl)cc2)c(C)c1	-4.33	–
CC(=O)c1ccc(N2CCN(C(=O)CCc3ccccc3)CC2)cc1	-8.99	–
O=C(CCNS(=O)(=O)c1ccc(Br)cc1)NCC1CCCO1 (stereo not drawn)	3.61	–
CCOc1cc(/C=C(/C#N)c2ccc(Cl)cc2)cc(Cl)c1OCC(=O)O	–	3.79 µM (active)
CC(C)c1ccc(Nc2nnc(SCC(=O)c3nnc(-c4ccccc4)o3)s2)cc1	–	10.7 µM (active)
Cc1ccc(Cn2cc(CCC(=O)NCc3ccc(OC(C)C)cc3)c3ccccc32)cc1	3.04	–
COc1ccc(/C=C(\C#N)c2c[nH]c3ccccc23)cc1	–	19 µM (active)
C/C(=N\NC(=O)c1cc2c(s1)CCC(C)C2)c1cccnc1 (stereo not drawn)	–	16.9 µM (active)
COc1ccc(OC)c(NC(=O)c2cnn(-c3ccccc3Cl)c2NC(=O)c2ccco2)c1	5.56	–
Cc1ccc(NC(=O)c2oc3ccccc3c2NC(=O)Cc2cccs2)cc1	1.25	–
CC1CCCCC1NC(=O)COC(=O)Cc1ccc(Cl)cc1 (stereo not drawn)	-1.87	–
CCN(CC)C(=O)CSc1nc2cc3c(cc2c(=O)n1CCCC(=O)NCc1ccc2c(c1)OCO2)OCO3	-12.4	–
NS(=O)(=O)c1ccc(CCNC(=O)CCCCCn2c(=O)[nH]c3ccccc3c2=O)cc1	-7.29	–
COc1cccc(NC(=O)c2ccc3nc(CCc4ccccc4)oc3c2)c1	–	23.9 µM (active)
CS(=O)(=O)C1=NN2C(=N)/C(=C\c3ccc(OCCOc4ccccc4)cc3)C(=O)N=C2S1	5.51	–
COc1cccc2cc(-c3nc(Cl)c4c5c(sc4n3)CC(C)CC5)c(=O)oc12 (stereo not drawn)	-13.3	–
CN(Cc1ccccc1)C(=O)CCS(=O)(=O)c1cc(Br)cc2c1N(C(=O)C1CC1)CC2	-8.85	–
CCC(=O)N1CCCc2ccccc21	-1.02	–
Cc1cccc(Nc2cc(C)nc(-n3nc(C)cc3C)n2)c1	-3.38	–
CC(C)Cn1c(-c2ccc(S(=O)(=O)N3CCOCC3)cc2)csc1=Nc1cc(Cl)ccc1Cl	2.36	–

Compound	activity change, negative = inhibition [%]	Potency
NC(=O)N/N=C\c1cccs1	4.22	–
O=C(CSc1nccn1-c1ccc(F)cc1)Nc1cccc2ccccc12	-15.4	–
O=C(Nc1ccc2c(c1)OCCO2)c1cnccn1	–	12 µM (active)
CCOc1ccc(S(=O)(=O)c2cn(Cc3ccc(OC)cc3)c3ccc(F)cc3c2=O)cc1	-3.31	–
O=C(Nc1ccccc1N1CCCCC1)c1ccc2nccnc2c1	-1.25	–
COc1ccc(C(=O)NC2CC(C)(C)Cc3c2cnn3-c2ccccc2)c(OC)c1 (stereo not drawn)	2.3	–
CCOc1cc(/C=C2\C(=N)N3N=C(C)SC3=NC2=O)ccc1OCCOc1ccccc1	1.67	–
CCOc1ccc(C(=O)NCC(=O)N2CCCCCCC2)cc1OCC	0.971	–
CC(=O)Nc1ccc(S(=O)(=O)N2CCN(c3ccc([N+](=O)[O-])c(NCCN4CCOCC4)c3)CC2)cc1	2.44	–
COc1cc(OC)cc(C(=O)NCCc2csc3nc(-c4ccccc4F)nn23)c1	-7.94	–
CCOCCCNC(=O)c1cc2c(=O)n3ccccc3nc2s1	-15	–
COc1cc(OC)c(N(C)C(=O)c2cc3c(=O)oc4ccccc4c3s2)cc1Cl	-0.794	–
CN1C2CCC1/C(=C\c1ccccc1Cl)C(=O)/C2=C\c1ccccc1Cl	–	inactive
c1ccc2[nH]c(-c3nc4ccccc4[nH]3)nc2c1	–	2.13 µM (active)
COc1ccccc1Nc1nc(N)nc(N)c1S(=O)(=O)c1ccccc1	-2.45	–
O=C(NCc1ccncc1)NC12CC3CC(CC(C3)C1)C2	7.76	–
COc1ccc(CC(=O)NCCc2sc3nc(-c4ccc(OC)cc4)nn3c2C)cc1	-16.1	–
O=C(Nc1ccn(Cc2ccccc2)n1)c1n[nH]c([N+](=O)[O-])c1Cl	–	0.849 µM (active)
CC(=O)Nc1cccc2c1[n+]([O-])c(C)c(C)[n+]2[O-]	-0.147	–
CCc1nc2c(cnn2-c2ccc(C)cc2)c(=O)n1-c1ccc(C)cc1	2.3	–

Reference: PubChem BioAssay AID588342 (National Center for Advancing Translational Sciences (NCATS), 2011)
